# In the supplement of paper PMC7366291:
# Structures can show the parent of a compound that is named as a salt. ± gives the standard deviation of the averaged measurements.
# Tested on: Danio rerio Tg(wt1b:EGFP) embryo, pronephros
# Assay: fraction of imaged embryos annotated as normal kidney; higher = less nephrotoxic; extreme values may be limits of the assay
# Details: 25 µM; exposure: 24-48 hpf
# How it was run: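 The read-out is the proportion of embryos in each treatment manually annotated as normal-kidney. Exposure ran from 24 to 48 hpf at 28.5°C in 12-well plates, using dechorionated Tg(wt1b:EGFP) zebrafish embryos in 5 mM HEPES-buffered E3 with 0.003% PTU, 0.5% DMSO and 25 μM compound. For imaging, larvae were anaesthetised with tricaine, positioned dorsally in agarose-filled 96-well plates and captured by widefield fluorescence (470 nm, 10 z-slices), with scoring done on maximum projections.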
row,SMILES,fraction of imaged embryos annotated as normal kidney
1,COc1ccc([C@@H]2CC(=O)c3c(O)cc(O[C@@H]4O[C@H](CO[C@@H]5O[C@@H](C)[C@H](O)[C@@H](O)[C@H]5O)[C@@H](O)[C@H](O)[C@H]4O)cc3O2)cc1O [Hesperidin],0.917
2,"C[C@](N)(Cc1ccc(O)c(O)c1)C(=O)O [Methyldopa (L,-)]",0.909
3,CCCc1nn(C)c2c(=O)[nH]c(-c3cc(S(=O)(=O)N4CCN(C)CC4)ccc3OCC)nc12 [Sildenafil],1
4,CCN1CCN(C(=O)N[C@@H](C(=O)N[C@@H]2C(=O)N3C(C(=O)O)=C(CSc4nnnn4C)CS[C@H]23)c2ccc(O)cc2)C(=O)C1=O [Cefoperazone dihydrate],0.909
5,CC(C)(C)NCC(O)c1ccc(O)c(CO)c1 (stereo not given) [Salbutamol],0.833
6,Nc1ccc(S(=O)(=O)Nc2ccnn2-c2ccccc2)cc1 [Sulfaphenazole],0.917
7,Cc1cc2cc3c(C)cc(=O)oc3c(C)c2o1 [Trioxsalen],0.917
8,CC(=O)CCCCn1c(=O)c2c(ncn2C)n(C)c1=O [Pentoxifylline],0.583
9,Cc1[nH]c(=O)c(C#N)cc1-c1ccncc1 [Milrinone],0.917
10,CN(C/C=C/C#CC(C)(C)C)Cc1cccc2ccccc12 [Terbinafine],1
11,CCCN[C@H]1CCc2nc(N)sc2C1 [Pramipexole dihydrochloride],0.833
12,Nc1cc(C(Cl)=C(Cl)Cl)c(S(N)(=O)=O)cc1S(N)(=O)=O [Clorsulon],0.917
13,O=C(O)CN(CCN(CC(=O)O)CC(=O)O)CCN(CC(=O)O)CC(=O)O [Pentetic acid],0.917
14,O=C(O[C@@H]1C[C@@H]2C[C@H]3C[C@H](C1)N2CC3=O)c1c[nH]c2ccccc12 [Dolasetron mesilate],0.75
15,CCCCCCCCNC(C)C(O)c1ccc(SC(C)C)cc1 (stereo not given) [Suloctidil],0

# Tested on: Danio rerio Tg(wt1b:EGFP) embryo, pronephros
# Assay: pronephric angle neck segment to proximal convoluted tubule (mean of left and right), fold change vs DMSO control; higher = larger pronephric angle
# Details: 25 µM; exposure: 24-48 hpf
# How it was run: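 Dechorionated Tg(wt1b:EGFP) zebrafish embryos were exposed to 25 μM compound in 0.5% DMSO, HEPES-buffered E3 with 0.003% PTU, from 24 to 48 hpf at 28.5°C. Pronephroi were imaged dorsally in agarose-filled 96-well plates (470 nm, 10 z-slices). On maximum projections, 16 reference points were set manually in Fiji and a macro computed distances and angles. Values more than 2 SD from the feature mean were excluded. Each feature is a fold change relative to the mean of same-day DMSO controls.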
row,SMILES,pronephric angle neck segment
1,CN(C)CCN(Cc1cccs1)c1ccccn1 [Methapyrilene hydrochloride],0.9838 ± 0.0071
2,Cc1ccnc2c1NC(=O)c1cccnc1N2C1CC1 [Nevirapine],1.03 ± 0.048
3,CC(Oc1ccccc1)C(=O)N[C@@H]1C(=O)N2[C@@H]1SC(C)(C)[C@@H]2C(=O)O (stereo not given in full) [Phenethicillin potassium salt],0.989 ± 0.028
4,CN1CCN(CCCN2c3ccccc3Sc3ccc(C(F)(F)F)cc32)CC1 [Trifluoperazine dihydrochloride],0.9555 ± 0.0078
5,CCN(CC)CCCC(C)Nc1c2ccc(Cl)cc2nc2ccc(OC)cc12 (stereo not given) [Quinacrine dihydrochloride hydrate],0.971 ± 0.021
6,N=C(N)NCCN1CCCCCCC1 [Guanethidine sulfate],0.958 ± 0.035
7,Nc1nc(=O)c2c([nH]1)NC[C@@H](CNc1ccc(C(=O)N[C@@H](CCC(=O)O)C(=O)O)cc1)N2C=O [Folinic acid calcium salt],0.979 ± 0.042
8,COc1cc2nc(N(C)CCCNC(=O)C3CCCO3)nc(N)c2cc1OC (stereo not given) [Alfuzosin hydrochloride],0.953 ± 0.036
9,CC(=O)O[C@]1(C(C)=O)CC[C@H]2[C@@H]3C=C(C)C4=CC(=O)CC[C@]4(C)[C@H]3CC[C@@]21C [Megestrol acetate],0.9907 ± 0.0078
10,CCN(CC)CCNC(=O)c1cc(Cl)c(N)cc1OC [Metoclopramide monohydrochloride],0.944 ± 0.032
11,COCC1=C(C(=O)OC(C)OC(=O)OC(C)C)N2C(=O)[C@@H](NC(=O)/C(=N\OC)c3csc(N)n3)[C@H]2SC1 (stereo not given in full) [Cefpodoxime proxetil],1.05 ± 0.054
12,CCC(=O)[C@@]1(C)[C@H](C)C[C@H]2[C@@H]3CCC4=CC(=O)C=C[C@]4(C)[C@H]3[C@@H](O)C[C@@]21C [Rimexolone],0.965 ± 0.031
13,Brc1c(NC2=NCCN2)ccc2nccnc12 [Brimonidine L-Tartrate],0.993 ± 0.1
14,COc1ccc2[nH]c([S+]([O-])Cc3ncc(C)c(OC)c3C)nc2c1 (stereo not given) [Omeprazole],1.1759 ± 0.00043
15,CCOC(=O)[C@H](CCc1ccccc1)N[C@@H](C)C(=O)N1Cc2ccccc2C[C@H]1C(=O)O [Quinapril hydrochloride],0.99 ± 0.015
16,O=C(NC(Cc1cc(=O)[nH]c2ccccc12)C(=O)O)c1ccc(Cl)cc1 (stereo not given) [Rebamipide],0.972 ± 0.034
17,C[C@@H]1C[C@H]2[C@@H]3C[C@H](F)C4=CC(=O)C=C[C@]4(C)[C@@]3(Cl)[C@@H](O)C[C@]2(C)[C@H]1C(=O)COC(=O)C(C)(C)C [Clocortolone pivalate],1.077 ± 0.009
18,CC(C)N1CCN(c2ccc(OCC3COC(Cn4cncn4)(c4ccc(Cl)cc4Cl)O3)cc2)CC1 (stereo not given) [Terconazole],0.948 ± 0.017
19,CNCCC=C1c2ccccc2CCc2ccccc21 [Nortriptyline hydrochloride],1.03 ± 0.011
20,CCN(CC)C(C)CN1c2ccccc2Sc2ccccc21 (stereo not given) [Ethopropazine hydrochloride],1 ± 0.029

row,SMILES,pronephric angle neck segment
1,CN1CCC(=C2c3ccccc3Sc3ccccc32)CC1 [Pimethixene maleate],1.062 ± 0.0083
2,CCOc1ccc2ccccc2c1C(=O)N[C@@H]1C(=O)N2[C@@H]1SC(C)(C)[C@@H]2C(=O)O [Nafcillin sodium salt monohydrate],1.041 ± 0.0022
3,Cc1ccc(NC(=O)c2ccc(CN3CCN(C)CC3)cc2)cc1Nc1nccc(-c2cccnc2)n1 [Imatinib],1.01 ± 0.018
4,CCCCCN(C)CCC(O)(P(=O)(O)O)P(=O)(O)O [Ibandronate sodium],0.981 ± 0.048
5,CC(=O)OCC(=O)[C@@]1(O)CC[C@H]2[C@@H]3CCC4=CC(=O)C=C[C@]4(C)[C@@]3(F)[C@@H](O)C[C@@]21C [Isoflupredone acetate],1.014 ± 0.0048
6,COc1ccc([C@@H]2CC(=O)c3c(O)cc(O[C@@H]4O[C@H](CO[C@@H]5O[C@@H](C)[C@H](O)[C@@H](O)[C@H]5O)[C@@H](O)[C@H](O)[C@H]4O)cc3O2)cc1O [Hesperidin],0.981 ± 0.012
7,"C[C@](N)(Cc1ccc(O)c(O)c1)C(=O)O [Methyldopa (L,-)]",1.001 ± 0.0027
8,CCCc1nn(C)c2c(=O)[nH]c(-c3cc(S(=O)(=O)N4CCN(C)CC4)ccc3OCC)nc12 [Sildenafil],0.9607 ± 0.0012
9,CCN1CCN(C(=O)N[C@@H](C(=O)N[C@@H]2C(=O)N3C(C(=O)O)=C(CSc4nnnn4C)CS[C@H]23)c2ccc(O)cc2)C(=O)C1=O [Cefoperazone dihydrate],1.046 ± 0.0064
10,CC(C)(C)NCC(O)c1ccc(O)c(CO)c1 (stereo not given) [Salbutamol],1.04 ± 0.041
11,Nc1ccc(S(=O)(=O)Nc2ccnn2-c2ccccc2)cc1 [Sulfaphenazole],1.02 ± 0.024
12,Cc1cc2cc3c(C)cc(=O)oc3c(C)c2o1 [Trioxsalen],1.03 ± 0.049
13,CC(=O)CCCCn1c(=O)c2c(ncn2C)n(C)c1=O [Pentoxifylline],0.752 ± 0.033
14,Cc1[nH]c(=O)c(C#N)cc1-c1ccncc1 [Milrinone],0.9759 ± 0.0011
15,CN(C/C=C/C#CC(C)(C)C)Cc1cccc2ccccc12 [Terbinafine],1.01 ± 0.025
16,CCCN[C@H]1CCc2nc(N)sc2C1 [Pramipexole dihydrochloride],1.01 ± 0.046
17,Nc1cc(C(Cl)=C(Cl)Cl)c(S(N)(=O)=O)cc1S(N)(=O)=O [Clorsulon],0.935 ± 0.044
18,O=C(O)CN(CCN(CC(=O)O)CC(=O)O)CCN(CC(=O)O)CC(=O)O [Pentetic acid],0.9888 ± 0.0057
19,O=C(O[C@@H]1C[C@@H]2C[C@H]3C[C@H](C1)N2CC3=O)c1c[nH]c2ccccc12 [Dolasetron mesilate],0.946 ± 0.035
20,CCCCCCCCNC(C)C(O)c1ccc(SC(C)C)cc1 (stereo not given) [Suloctidil],1.48 ± 0.033
